Among the data in PubChem BioAssay (Tox21) are Potency, max activation and outcome values, retold here.

For assay [1], the target named is Progesterone receptor (Homo sapiens) (UniProt P06401). Put plainly: qHTS assay to identify small molecule agonists of the progesterone receptor (PR) signaling pathway (AID 1346784; calls by dose curve; also: nearly all actives have a fitted effect of over 30% in size). A digest of the protocol:
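PR-UAS-bla HEK 293T cells (beta-lactamase reporter under UAS) in 2% charcoal-stripped FBS, dosed with 23 nL compound after 6 hr, incubated 16hr at 37C. LiveBLAzer B/G FRET substrate added, fluorescence read after 2 hours.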
A general note: qHTS replaces the single test concentration by a dilution series.

For assay [2] the target is unchanged. Put plainly: qHTS assay to identify small molecule antagonists of the progesterone receptor (PR) signaling pathway (AID 1346795; active = well fitted inhibition curve with a large enough effect in the signal ratio in the repeat runs, not every such curve was filed as active; the % refers to the signal ratio; also: potency is read from the fitted curve at half-maximal effect). An outline of the steps:
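PR-UAS-bla HEK293T cells with beta-lactamase reporter under UAS control, in 2% charcoal-stripped FBS, treated with compounds plus 1 nM promegestone (R5020, final) for 16 hr at 37C. Read-out: FRET beta-lactamase substrate fluorescence after 2 hr at room temperature.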

Assay [3] in a line: qHTS assay to identify small molecule antagonists of the progesterone receptor (PR) signaling pathway - cell viability counter screen (AID 1346798). Also: nearly all actives have a fitted effect of over 50% in size. Also: potency is read from the fitted curve at half-maximal effect. An outline of the steps: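 PR-UAS-bla HEK293T cells, 3,000/well in 2% charcoal-stripped FBS medium, dosed with compounds plus R5020 agonist and incubated 16 h at 37C. Viability then measured in the same wells by CellTiter-Glo luminescence after 30 min at RT.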

The nature of assay [4]: qHTS assay to identify small molecule agonists of the progesterone receptor (PR) signaling pathway - cell viability counter screen (AID 1346799; calls by dose curve; also: nearly all actives have a fitted effect of over 45% in size; also: potency is read from the fitted curve at half-maximal effect). An outline of the steps:
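Counter screen in the PR-UAS-bla HEK293T wells (2% charcoal-stripped FBS, 16 h compound exposure at 37 C) after the bla read. CellTiter-Glo added, 30 min at room temperature, luminescence read as cell viability.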

A short description of assay [5]: qHTS assay to identify small molecule antagonists of the TGF-beta/Smad signaling pathway - cell viability counter screen (AID 1346824). Also: nearly all actives have a fitted effect of over 50% in size. Also: potency is read from the fitted curve at half-maximal effect. A digest of the protocol: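 Cytotoxicity counter-screen run in the same wells as the beta-lactamase Smad reporter read: CellTiter-Glo luminescence after 30 min at room temperature. HEK 293T SBE-bla cells had 5 hr compound exposure at 37 C with TGF-beta1 (0.25 ng/mL stock).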

The nature of assay [6]: qHTS assay to identify small molecule agonists of the TGF-beta/Smad signaling pathway - cell viability counter screen (AID 1346829). Also: nearly all actives have a fitted effect of over 45% in size. Also: potency is read from the fitted curve at half-maximal effect. A digest of the protocol:
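Same-well cytotoxicity: CellTiter-Glo added after the 2 hr room-temperature beta-lactamase substrate step, luminescence measured 30 min later; cells had 5 hr of compound at 37 C.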

The nature of assay [7]: Human pregnane X receptor (PXR) small molecule agonists, qHTS cell viability counter screen (AID 1346977). Also: nearly all actives have a fitted effect of over 50% in size. Also: potency is read from the fitted curve at half-maximal effect. An outline of the steps:
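PXR-Luc HepG2 cells (2,000/well, 5% charcoal-stripped FBS) preincubated 5 hr, then exposed to compounds 24 hr at 37 C. Viability read in the same wells by CellTiter-Fluor fluorescence, reagent added at 23 hr, 1 hr incubation.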

Assay [8] is described as follows: Caspase-3/7 induction in HepG2 cells by small molecules, qHTS assay (AID 1346978). Also: nearly all actives have a fitted effect of over 15% in size. Also: potency is read from the fitted curve at half-maximal effect. A digest of the protocol:
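Caspase-3/7 induction was measured by Caspase-Glo 3/7 luminescence (30 min, room temperature) after a 17 hr compound exposure of wild-type HepG2 cells seeded at 2,000 per well and pre-incubated 5 hr.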

The nature of assay [9]: Caspase-3/7 induction in HepG2 cells by small molecules, qHTS cell viability counter screen (AID 1346981). Also: nearly all actives have a fitted effect of over 30% in size. Also: potency is read from the fitted curve at half-maximal effect. An outline of the steps: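 HepG2, WT, 2,000 cells/well; 5 hr pre-incubation 37 C/5% CO2; compound pin-transferred from DMSO; 16 hr exposure; CellTiter-Fluor, 1 hr; fluorescence read.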
Assay [10] concerns the target Nuclear receptor subfamily 1 group I member 2 (Homo sapiens) (UniProt O75469). Put plainly: Human pregnane X receptor (PXR) small molecule agonists, qHTS assay (AID 1346982). Also: nearly all actives have a fitted effect of over 35% in size. Also: potency is read from the fitted curve at half-maximal effect. A digest of the protocol: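 Luciferase signal from ONE-Glo (30 min, room temperature) measured activation of hPXR-driven CYP3A4 reporter expression in PXR-Luc HepG2 cells treated with compounds for 24 hr at 37 C.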

The target of assay [11] is Nuclear receptor subfamily 1 group I member 2 (Rattus norvegicus) (UniProt Q9R1A7). The assay can be described thus: Rat pregnane X receptor (rPXR) activation by small molecules, qHTS assay (AID 1346983). Also: nearly all actives have a fitted effect of over 20% in size. The settings on record: rPXR luciferase reporter cells, One-Glo luminescence, 24 h; max activation: stronger effect = higher value. A digest of the protocol:
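Luminescent readout (One-Glo luciferase, 30 min room temperature) followed 24 hr compound treatment at 37 C of rPXR cells plated 2,000 per well and preincubated 5hr; qHTS format with compounds delivered in DMSO.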

The target in assay [12] is Nuclear receptor subfamily 1 group I member 2 (Homo sapiens) (UniProt O75469). Put plainly: CYP3A4 induction through human pregnane X receptor (PXR) by small molecules, qHTS assay (AID 1346984). Also: nearly all actives have a fitted effect of over 40% in size. A digest of the protocol:
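Luminescence readout: luciferase signal after One-Glo (30 min, room temperature), following 3 h at 37C with 3uM final Luciferin-IPA P450 substrate. Cells were DPX-2 (HepG2, PXR/CYP3A4-luc co-transfected) dosed for 24 h.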

For assay [13] the target is unchanged. The assay can be described thus: Human pregnane X receptor (PXR) activation by small molecules, qHTS assay (AID 1346985). Also: nearly all actives have a fitted effect of over 40% in size. An outline of the steps:
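DPX-2 cells (HepG2 co-transfected with a PXR response element and a CYP3A4-promoter luciferase construct) were seeded at 2,000 per well, rested 5 hr at 37C, then exposed to DMSO-dissolved compounds for 24 hr. Activation was read as luciferase luminescence.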

Assay [14] deals with Cytochrome P450 2D6 (Homo sapiens) (UniProt P10635). Put plainly: Cytochrome P450 Family 2 Subfamily D Member 6 (CYP2D6) small molecule antagonists: luciferase reporter qHTS assay (AID 1671196). Also: nearly all actives have a fitted effect of over 50% in size. Also: potency is read from the fitted curve at half-maximal effect. A digest of the protocol:
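Read-out is luminescence from luciferin formed by CYP2D6 turnover of a proluciferin substrate, recorded as relative luminescence units. Reactions ran 1 h at room temperature after NADPH regeneration solution was added.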
Background: In a reporter assay the amount or activity of a reporter protein is the signal.

Assay [15] has as its target Cytochrome P450 2C19 (Homo sapiens) (UniProt P33261). Put plainly: Cytochrome P450 Family 2 Subfamily C Member 19 (CYP2C19) small molecule antagonists: luciferase reporter qHTS assay (AID 1671197). Also: nearly all actives have a fitted effect of over 65% in size. Also: potency is read from the fitted curve at half-maximal effect. A digest of the protocol: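 Quantitative high-throughput screen of the Tox21 library using CYP2C19 with proluciferin substrate. Reaction: NADPH regeneration, 37C, 1 h, after 10 min compound preincubation at room temperature. Readout: luminescence.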

The nature of assay [16]: qHTS assay to identify small molecule agonists of the TGF-beta/Smad signaling pathway (AID 1346859; active = well fitted activation curve with a large enough effect in the signal ratio in the repeat runs, not every such curve was filed as active; the % refers to the signal ratio; also: series mostly up to about 77 µM). An outline of the steps:
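SBE-bla HEK293T cells plated overnight, then compound exposure for 5 h at 37 C. Beta-lactamase reporter read with LiveBLAzer B/G FRET substrate after 2 h at room temperature, fluorescence at 405 nm excitation, 460/530 nm emission.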

In assay [17] the target is Thyrotropin-releasing hormone receptor (Homo sapiens) (UniProt P34981). The assay can be described thus: qHTS assay to identify small molecule antagonists of the thyrotropin-releasing hormone receptor (TRHR) signaling pathway (AID 1346877; active = well fitted inhibition curve with a large enough effect in the repeat runs, not every such curve was filed as active; also: series mostly up to about 51 µM). A digest of the protocol:
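Intracellular calcium fluorescence, read kinetically every second over 3 min, reports TRH-evoked signalling in HEK293 cells carrying TRHR. Test compounds were added 5 min ahead of a 1 nM TRH challenge.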

For assay [18] the target is unchanged. The assay can be described thus: qHTS assay to identify small molecule agonists of the thyrotropin-releasing hormone receptor (TRHR) signaling pathway (AID 1346891; calls by dose curve; also: series mostly up to about 58 µM). A digest of the protocol: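 HEK293 cells expressing TRHR plated 18 h at 37 C/5% CO2, calcium dye-loaded 2 h at 37 C, then compound added (agonist mode); kinetic calcium fluorescence read 3 min at 1 s intervals; 15 concentrations in triplicate.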

A short description of assay [19]: Caspase-3/7 induction in CHO-K1 cells by small molecules, qHTS cell viability counter screen (AID 1346979). Also: nearly all actives have a fitted effect of over 35% in size. Also: potency is read from the fitted curve at half-maximal effect. A digest of the protocol: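 Wild-type CHO-K1 cells (1,500/well) treated with compound after 5 h plating; after 16 h at 37C, viability read as CellTiter-Fluor fluorescence following 1 h reagent incubation, in the same wells as the caspase read.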
Assay [20] can be described thus: Caspase-3/7 induction in CHO-K1 cells by small molecules, qHTS assay (AID 1346980). Also: nearly all actives have a fitted effect of over 15% in size. An outline of the steps:
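Luminescent Caspase-Glo 3/7 read (30min, room temperature) quantified apoptosis induction. Cells were wild-type CHO-K1, treated with compound for 17hr at 37 C and 5% CO2.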

Molecules are shown by their SMILES. Where “and” joins values, the source holds several entries; their conditions need not be identical. Identical values can stand only once. Records with an inconclusive call do not appear. Where a structure was tested more than once in an assay, its records may differ in their call. Calls of active or inactive are those of the source. Unless noted, calls follow the shape of the dose curve; as a rule, active = well fitted curve in the direction sought with a large enough effect in the repeat runs; inconclusive = weak or mixed curves; inactive = no such curve, though single readings can be large; an effect the other way counts as inactive or inconclusive.
% is scaled to controls: 0 for no effect and ±100 for the full control effect.

Nuclear receptor subfamily 1 group I member 2 (Homo sapiens), sequence (O75469 whole entry, looked up): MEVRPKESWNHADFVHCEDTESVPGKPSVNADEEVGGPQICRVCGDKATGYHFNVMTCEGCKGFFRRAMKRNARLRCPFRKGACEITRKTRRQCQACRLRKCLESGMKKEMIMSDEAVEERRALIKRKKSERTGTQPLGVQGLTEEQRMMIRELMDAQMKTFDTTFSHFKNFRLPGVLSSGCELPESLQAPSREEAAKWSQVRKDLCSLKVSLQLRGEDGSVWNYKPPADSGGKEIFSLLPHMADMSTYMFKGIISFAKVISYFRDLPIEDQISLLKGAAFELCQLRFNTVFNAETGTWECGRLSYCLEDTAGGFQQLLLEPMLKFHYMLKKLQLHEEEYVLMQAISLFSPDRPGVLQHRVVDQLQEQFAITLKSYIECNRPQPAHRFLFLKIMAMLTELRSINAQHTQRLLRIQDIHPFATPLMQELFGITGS
Progesterone receptor (Homo sapiens), sequence (P06401 whole entry, looked up): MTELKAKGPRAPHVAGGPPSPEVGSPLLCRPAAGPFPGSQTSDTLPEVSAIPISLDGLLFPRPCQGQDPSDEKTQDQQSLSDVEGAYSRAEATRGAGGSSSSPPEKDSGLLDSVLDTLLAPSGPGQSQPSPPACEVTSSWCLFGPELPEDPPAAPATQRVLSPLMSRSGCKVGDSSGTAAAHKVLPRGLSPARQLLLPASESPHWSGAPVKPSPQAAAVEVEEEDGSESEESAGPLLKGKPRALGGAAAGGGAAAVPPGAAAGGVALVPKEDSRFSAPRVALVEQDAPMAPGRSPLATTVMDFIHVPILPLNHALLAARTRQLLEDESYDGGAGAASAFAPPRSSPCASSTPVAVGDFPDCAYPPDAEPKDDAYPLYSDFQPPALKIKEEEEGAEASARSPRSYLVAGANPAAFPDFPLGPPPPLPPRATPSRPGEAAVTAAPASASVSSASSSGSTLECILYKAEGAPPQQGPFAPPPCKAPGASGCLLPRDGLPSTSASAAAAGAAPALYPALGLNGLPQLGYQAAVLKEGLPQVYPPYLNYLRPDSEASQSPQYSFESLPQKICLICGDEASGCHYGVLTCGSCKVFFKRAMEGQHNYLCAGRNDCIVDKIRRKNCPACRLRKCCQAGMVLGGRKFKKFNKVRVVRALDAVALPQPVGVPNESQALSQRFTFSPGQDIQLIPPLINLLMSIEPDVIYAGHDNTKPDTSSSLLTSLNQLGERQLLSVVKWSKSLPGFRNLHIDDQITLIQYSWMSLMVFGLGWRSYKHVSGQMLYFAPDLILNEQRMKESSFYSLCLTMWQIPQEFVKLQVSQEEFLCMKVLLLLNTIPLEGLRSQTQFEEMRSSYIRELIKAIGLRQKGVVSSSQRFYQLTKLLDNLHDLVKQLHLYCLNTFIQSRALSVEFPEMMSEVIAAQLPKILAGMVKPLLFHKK
Cytochrome P450 2D6 (Homo sapiens), sequence (P10635 whole entry, looked up): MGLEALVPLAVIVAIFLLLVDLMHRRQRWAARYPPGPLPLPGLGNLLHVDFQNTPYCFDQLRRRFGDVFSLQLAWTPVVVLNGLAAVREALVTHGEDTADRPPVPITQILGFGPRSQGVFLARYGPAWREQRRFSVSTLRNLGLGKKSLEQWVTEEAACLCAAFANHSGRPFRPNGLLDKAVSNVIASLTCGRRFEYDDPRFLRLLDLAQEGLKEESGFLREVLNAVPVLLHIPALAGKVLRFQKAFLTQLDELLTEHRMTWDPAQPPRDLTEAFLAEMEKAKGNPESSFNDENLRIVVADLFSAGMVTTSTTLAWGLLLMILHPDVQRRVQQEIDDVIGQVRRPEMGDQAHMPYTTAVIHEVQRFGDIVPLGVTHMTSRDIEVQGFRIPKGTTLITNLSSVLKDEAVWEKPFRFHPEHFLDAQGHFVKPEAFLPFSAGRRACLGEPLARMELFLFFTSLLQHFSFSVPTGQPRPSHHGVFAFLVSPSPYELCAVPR
Cytochrome P450 2C19 (Homo sapiens), sequence (P33261 whole entry, looked up): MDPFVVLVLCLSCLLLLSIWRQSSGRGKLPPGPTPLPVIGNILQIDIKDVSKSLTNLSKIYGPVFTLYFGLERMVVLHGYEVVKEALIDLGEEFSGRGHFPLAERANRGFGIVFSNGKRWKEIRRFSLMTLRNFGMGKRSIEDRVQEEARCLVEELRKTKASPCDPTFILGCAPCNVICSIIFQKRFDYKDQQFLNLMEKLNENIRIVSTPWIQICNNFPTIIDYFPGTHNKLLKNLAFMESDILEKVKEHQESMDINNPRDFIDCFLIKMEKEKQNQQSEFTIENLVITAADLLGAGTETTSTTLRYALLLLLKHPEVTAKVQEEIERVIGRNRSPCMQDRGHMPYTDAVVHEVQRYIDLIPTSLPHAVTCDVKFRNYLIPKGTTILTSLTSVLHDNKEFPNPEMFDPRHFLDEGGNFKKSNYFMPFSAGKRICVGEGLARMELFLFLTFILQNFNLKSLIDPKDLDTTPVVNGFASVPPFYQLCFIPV
Nuclear receptor subfamily 1 group I member 2 (Rattus norvegicus), sequence (Q9R1A7 whole entry, looked up): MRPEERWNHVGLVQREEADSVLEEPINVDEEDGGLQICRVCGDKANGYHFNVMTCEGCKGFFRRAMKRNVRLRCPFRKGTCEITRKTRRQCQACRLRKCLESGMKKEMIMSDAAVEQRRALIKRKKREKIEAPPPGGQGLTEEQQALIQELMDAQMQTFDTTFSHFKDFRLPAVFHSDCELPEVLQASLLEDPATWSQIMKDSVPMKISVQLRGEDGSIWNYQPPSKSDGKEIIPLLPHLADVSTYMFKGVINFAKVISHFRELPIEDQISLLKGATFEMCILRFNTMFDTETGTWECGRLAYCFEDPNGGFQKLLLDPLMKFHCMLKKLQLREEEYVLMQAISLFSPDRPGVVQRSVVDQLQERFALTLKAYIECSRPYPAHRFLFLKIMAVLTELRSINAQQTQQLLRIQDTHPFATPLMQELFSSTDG
Thyrotropin-releasing hormone receptor (Homo sapiens), sequence (P34981 whole entry, looked up): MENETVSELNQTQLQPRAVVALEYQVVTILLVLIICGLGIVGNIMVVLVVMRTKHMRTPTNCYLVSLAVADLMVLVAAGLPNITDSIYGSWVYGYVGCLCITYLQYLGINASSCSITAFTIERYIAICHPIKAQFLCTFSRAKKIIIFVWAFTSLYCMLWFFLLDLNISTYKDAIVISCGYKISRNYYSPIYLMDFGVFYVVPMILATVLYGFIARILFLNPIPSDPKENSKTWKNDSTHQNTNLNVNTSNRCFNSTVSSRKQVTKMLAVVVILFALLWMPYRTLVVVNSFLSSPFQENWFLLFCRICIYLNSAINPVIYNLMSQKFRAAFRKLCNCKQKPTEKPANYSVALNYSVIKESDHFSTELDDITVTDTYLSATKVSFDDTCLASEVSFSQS

In the case of `C1CCC(C(CC2CCCCN2)C2CCCCC2)CC1` (stereo not drawn), the Potency result in assay [1] and in [12] was “inactive” in each case. Also, the Potency in assay [2] was 29.8 µM (active); in assay [3] it was 26.6 µM (active); in [4] it was 23.7 µM (active); in assay [5], 26.8 µM (active); in [6] it was 26.8 µM (active); in assay [7], 26.6 µM (active). The Potency is 33.5 µM (active) in assay [8]; 29.8 µM (active) in [9]; 6.68 µM (active) in assay [10]; 1.1 µM (active) in assay [14]; 24.5 µM (active) in [15]. In assay [11], the max activation is -20.4% (inactive). For the same compound, the outcome in assay [13] was inactive.

As for `CCCc1cc(=O)[nH]c(=S)[nH]1`, the Potency entry in [1], in [2], in [3], in [4], in [5] and in assay [17] was “inactive” in each case. Moreover, the Potency result in [18], in assay [7], in assay [19], in assay [9], in assay [10] and in assay [12] was “inactive” throughout. Further, the Potency result in [14] and in [15] was “inactive” throughout. Also, the call in assay [16] and in assay [13] was inactive. Besides, in assay [11], the max activation was -3.01% (inactive).

In the case of `CC(=O)C(=O)O`, the Potency result in assay [1], in [2], in assay [3], in [5], in [6] and in assay [7] was “inactive” in each case. The Potency result in [19], in assay [9], in [10], in [14] and in assay [15] was “inactive” each time. In addition, the Potency result in assay [4] is “inactive and 34.4 µM (active)”. Moreover, the call in assay [16] was inactive.

Regarding `Nc1ccc(S(N)(=O)=O)cc1`, the Potency entry in [1], in assay [2], in [3], in [4], in [5] and in assay [17] was “inactive” throughout. For the same compound, the Potency entry in [18], in assay [7] and in [9] was “inactive” throughout. The compound was classed as inactive in assay [16]. For the same compound, in assay [19], the Potency was 48.8 µM (active) and inactive.

Consider `CCCCC1(COC(=O)CCC(=O)O)C(=O)N(c2ccccc2)N(c2ccccc2)C1=O`, for which the Potency entry in assay [1], in [2], in [3], in assay [4], in assay [5] and in assay [17] was “inactive” each time. For the same compound, the Potency entry in assay [18], in assay [7], in assay [19] and in assay [9] was “inactive” each time. The call in assay [16] was inactive.

On to `Cc1cc(=O)oc2cc(O)ccc12`, for which the Potency entry in [1], in assay [2], in [3], in assay [4], in assay [5] and in [6] was “inactive” each time. Besides, the Potency result in assay [17], in assay [18], in assay [7], in assay [8], in [20] and in [9] was “inactive” throughout. Moreover, the Potency result in [10], in [12], in assay [14] and in assay [15] was “inactive” each time. Moreover, the max activation in [11] is -6.81% (inactive). For the same compound, the compound was classed as inactive in assay [13].

Consider `CCCC[P+](CCCC)(CCCC)CCCC`, for which the Potency result in [1], in assay [2], in [3], in assay [4], in assay [5] and in [6] was “inactive” in each case. For the same compound, the Potency result in assay [7], in [19], in assay [20] and in assay [9] was “inactive” each time.

Turning to `Cc1c(C(=O)O)c(O)cc2c1C(=O)c1c(O)c([C@@H]3O[C@H](CO)[C@@H](O)[C@H](O)[C@H]3O)c(O)c(O)c1C2=O`, the Potency entry in assay [1], in assay [2], in [3], in assay [4], in assay [5] and in [17] was “inactive” throughout. Further, the Potency result in [18], in assay [20], in assay [10] and in assay [12] was “inactive” in each case. Also, the outcome in assay [16] and in [13] was inactive. Besides, the Potency in assay [7] is 11.2 µM (active) and 13.7 µM (active) and 23.7 µM (active); in assay [19], 33.5 µM (active) and 27.3 µM (active) and 23.7 µM (active); in assay [9], 18.9 µM (active) and 15.4 µM (active) and 26.6 µM (active); in [14], 31 µM (active) and 39.9 µM (active); in assay [15], 39 µM (active). The max activation in [11] is -3.66% (inactive).
